In the library only some 12% were active in any assay of this set; here they are far more common.
BAZ2B inh – qHTS Assay for Inhibitors of BAZ2B. Bromodomain adjacent to zinc finger domain protein 2B (Homo sapiens), Q9UIF8. AlphaScreen BAZ2B-H3K14Ac peptide displacement. Potency, µM (highest dose often 114 µM), without a hit: at the highest dose activity change, negative = inhibition, usual class: inhibitors. 360,000 tested, 4.4% active. AID 504333, 2011; note: % is set by controls: 0 for no effect and ±100 for the full control effect; nearly all actives have a fitted effect of over 60% in size
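AlphaScreen displacement of biotin-H3(5-23)K14Ac peptide (50 nM final) from BAZ2B (50 nM final) in PBS pH 7.4, 0.01% Tween-20; complex preformed 30 min RT, then compounds (top 110 uM) 30 min RT, beads 20 min dark.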
JMJD2A Tudor inh – qHTS Assay for Inhibitors of JMJD2A-Tudor Domain; AID 504339, 2011; Lysine-specific demethylase 4A (Homo sapiens), O75164; AlphaScreen JMJD2A-Tudor / H3K4me3 peptide binding; Potency, µM (titrated, usually from 114 µM), inactives show top-dose activity change, negative = inhibition, hits mostly inhibitors; 390,000 tested, 4.4% active; note: % is set by controls: 0 for no effect and ±100 for the full control effect; nearly all actives have a fitted effect of over 50% in size
HP1b chromo inh – HTS for Inhibitors of HP1-beta Chromodomain Interactions with Methylated Histone Tails | Potency, µM (series often up to 114 µM), inactives show at the highest dose activity change, negative = inhibition, usual class: inhibitors | 390,000 tested, 0.56% active | AlphaScreen HP1-beta / biotin-H3K9me3 peptide binding | AID 540317, 2011; note: nearly all actives have a fitted effect of over 70% in size
Target sequence (P83916 whole entry, looked up): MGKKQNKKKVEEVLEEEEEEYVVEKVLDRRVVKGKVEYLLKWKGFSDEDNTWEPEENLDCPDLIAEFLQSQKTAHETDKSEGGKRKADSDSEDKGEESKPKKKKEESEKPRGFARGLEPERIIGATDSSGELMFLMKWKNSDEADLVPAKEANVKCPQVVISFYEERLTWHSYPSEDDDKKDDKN
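AlphaScreen: HP1-beta (50 nM) preformed 30 min with biotin-H3(1-18)K9me3 peptide (50 nM) in PBS pH 7.4, 0.01% Tween-20. Compound added for 30 min at RT, then streptavidin donor/nickel chelate acceptor beads (10 ug/mL) for 30 min.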
G9a block – qHTS Assay for Inhibitors of Histone Lysine Methyltransferase G9a; Potency, µM (doses to about 102 µM), for the others: top-dose activity, negative = inhibition, usual class: inhibitors; 350,000 tested, 8.8% active; G9a H3K9 monomethylation, AlphaScreen, 2 h; Histone-lysine N-methyltransferase EHMT2 (Homo sapiens), Q96KQ7; note: % is set by controls: 0 for no effect and ±100 for the full control effect; nearly all actives have a fitted effect of over 75% in size
Target sequence (Q96KQ7 913-1193 limits assumed): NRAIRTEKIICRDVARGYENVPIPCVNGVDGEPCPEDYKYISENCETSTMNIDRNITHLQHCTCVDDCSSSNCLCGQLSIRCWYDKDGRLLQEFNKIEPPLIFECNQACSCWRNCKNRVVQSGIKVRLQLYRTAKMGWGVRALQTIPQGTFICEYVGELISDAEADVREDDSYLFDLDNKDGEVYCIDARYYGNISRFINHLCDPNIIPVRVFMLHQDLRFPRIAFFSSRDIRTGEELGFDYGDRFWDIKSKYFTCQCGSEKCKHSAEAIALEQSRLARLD
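Chemiluminescent proximity detection of H3K9 monomethylation, read after 10 min bead incubation in the dark. Reaction: 20 nM G9a, 500 nM biotin-H3K9 peptide, 20 uM SAM cofactor, 2 h, room temperature, following 15 min enzyme-compound preincubation.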
Sfp PPTase inh – qHTS Assay for Inhibitors of Bacillus subtilis Sfp phosphopantetheinyl transferase (PPTase); 4'-phosphopantetheinyl transferase ffp (Bacillus subtilis), Q9F4F7; Biochemical Sfp PPTase activity, qHTS; Potency, µM, without a hit: largest response in the series, negative = inhibition, hits mostly inhibitors; 310,000 tested, 3.5% active; AID 1490, 2009;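 note: the enzyme is Sfp with the accession as filed and its product quenches rhodamine fluorescence; 0% = enzyme reaction without inhibitor and -100% = no enzyme wells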
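Step 1, compound plus 15 nM Sfp-PPTase, 15 min, room temperature. Step 2, add rhodamine-CoA (5 uM) and BHQ-2-YbbR (12.5 uM). Step 3, read 525/598 nm fluorescence at 0 and 30 min.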
L3MBTL1 inh – qHTS Assay for the Inhibitors of L3MBTL1. Potency, µM (top dose mostly 57.1 µM), for the others: at the highest dose activity, negative = inhibition, most hits filed as inhibitors. 230,000 tested, 0.66% active. Lethal(3)malignant brain tumor-like protein 1 (Homo sapiens), Q9Y468. AlphaScreen L3MBTL1–H3K9me1 peptide binding; note: % is set by controls: 0 for no effect and ±100 for the full control effect; nearly all actives have a fitted effect of over 60% in size
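AlphaScreen assay: L3MBTL1 (50 nM final) was preincubated 30 min at room temperature with biotinylated H3(1-15)K9me1 peptide (75 nM final), then 30 min with library compounds; streptavidin donor and nickel chelate acceptor beads (10 ug/mL final) added, 30 min dark.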
Active calls of the source: *; u = inconclusive; x = no result shown; [ ] = another dose, or the depositor's remark. Calls come from the whole dose curve; as a rule, active = well fitted curve in the direction sought with a large enough effect; inconclusive = small, poorly fitted or top-dose-only effect, or another doubt; inactive = no such curve, though single readings can be large; an effect the other way counts as inactive or inconclusive. Potency is the fitted concentration of half-maximal effect.

SMILES	BAZ2B inh	JMJD2A Tudor inh	HP1b chromo inh	G9a block	Sfp PPTase inh	L3MBTL1 inh
COc1ccc(N2CC(C(=O)OCC(=O)c3ccc(C)cc3)CC2=O)cc1 (stereo unspecified)	-11%	-4%	28%	x	4%	3%
COc1ccc(OCC(=O)Nc2ccc(N3CCCCC3)cc2)cc1	-31%	-14%	-16%	8%	-22%	-14%
COc1ccc(CNC(C)C2COc3ccccc3O2)c(OC)c1 (stereo unspecified)	50µM*	3.5µM*	u	10µM*	-20%	-6%
CC(C)[C@@H]1NC(=O)c2cc([N+](=O)[O-])cc(I)c2NCCC[C@@H](C(N)=O)NC(=O)[C@H](CO)NC1=O	u	-18%	32%	40µM*	-16%	2%
Cc1ccc(C(=O)CC(C(=O)O)c2cn(CCC#N)c3ccccc23)cc1 (stereo unspecified)	3%	50µM*	u	u	5%	2%
CCC(C)NCCOc1ccc(C(C)(C)c2ccccc2)cc1 (stereo unspecified)	u	2.8µM*	u	7.9µM*	9%	-8%
O=C(NNS(=O)(=O)c1ccc(Br)cc1)c1csnn1	-6%	u	-4%	50µM*	-10%	8%
CCCC(C)C(=O)OCC(=O)Nc1ccc(Br)cc1 (stereo unspecified)	4%	x	x	32µM*	16%	x
O=c1cc(-c2ccco2)oc2ccc(Cl)cc12	4%	-11%	21%	-18%[12.7 µM]	20%	4%[11.4 µM]
CCN1C(=O)[C@H]2[C@H]3[C@H](O)[C@H](O)C/C(=N/OC/C=C(\C)CCC=C(C)C)[C@@H]3CC[C@@H]2C1=O	x	x	x	x	18%	x
O=C(NC(=S)Nc1ccccc1[N+](=O)[O-])c1ccccc1	-18%	u	u	25µM*	28µM*	u
COC(=O)Nc1sc2c(c1C(=O)NCc1ccco1)CCC2	u	56µM*	-3%	-24%[59 µM]	u	u
CC1(C)CC(=O)C(=Cc2cn(CCC#N)nc2-c2ccc(F)cc2)C(=O)C1	-3%	-3%	48%	10µM*	56µM*	5%
CC(C)C(=O)NC(c1ccccc1Cl)c1c(O)ccc2ccccc12 (stereo unspecified)	7%	-3%	14%	6%	3%	3%
Cc1cc(C(=O)Nc2ccncc2)c(C)o1	x	-12%	-5%	x	x	x
CC(=O)Nc1ccc(S(=O)(=O)N2CCC(c3nnc(-c4ccc(C)cc4)o3)CC2)cc1	0%	-13%	37%	28µM*	50µM*	-1%
CN(C)c1ccc(NC(=O)CN2C(=O)c3ccccc3Sc3ccc(C(=O)N4CCCC4)cc32)cc1	u	u	-16%	4.5µM*	x	x
Cc1ccc(Nc2nnns2)cc1C	0%	u	u	u	22µM*	7%
O=C(CSc1nnc(-c2cccc(S(=O)(=O)N3CCCC3)c2)n1-c1ccccc1)Nc1ccc(C(=O)O)cc1	50µM*	u	8%	u	-7%	x
O=C1CCCC2=C1C(c1ccc(O)cc1)c1c(ccc3ccccc13)N2 (stereo unspecified)	x	7%	72%	u	50µM*	10%
CCC(C(=O)NCCCN1CC(C)CC(C)C1)n1ncn2c(cc3occc32)c1=O (stereo unspecified)	14%	-10%	27%	11%[59 µM]	11%	x
CCCC(=O)Nc1sc2c(c1C#N)CCCCC2	-1%	-12%	6%	-9%[59 µM]	-3%	5%
COCCCNCCCCOc1ccccc1-c1ccccc1	71µM*	79µM*	u	14µM*	-22%	-2%
COc1cc(/C=C2\C(=O)N(CCC#N)N=C2C)ccc1OCC(=O)Nc1ccccc1	2%	-6%	30%	22%[59 µM]	7%	-15%
Cc1nn(Cc2ccccc2)c2c1C(c1cccc(Cl)c1)C(C#N)=C(N)O2 (stereo unspecified)	u	u	-21%	50µM*	10%	x
SMILES	BAZ2B inh	JMJD2A Tudor inh	HP1b chromo inh	G9a block	Sfp PPTase inh	L3MBTL1 inh
N#Cc1c(N)nc2c(c1-c1ccc3c(c1)OCO3)CCCCCC2	-1%	5%	18%	-12%[59 µM]	19%	4%
O=C1CCCCCN1CP(=O)(O)CN1CCCCCC1=O	-11%	-22%	18%	50µM*	20%	5%
O=C(NNC(=O)c1cccnc1SCc1cccc([N+](=O)[O-])c1)c1cccnc1	-1%	8%	50%	35µM*	2%	6%
CC(C)Oc1ccc(CNC(=O)C2CCCCN2S(=O)(=O)c2ccc(F)cc2)cc1 (stereo unspecified)	6%	14%	41%	-6%[59 µM]	x	x
Cc1ccc(S(=O)(=O)NCCNC(=O)c2nonc2N)cc1	7%	-7%[57.1 µM]	36%	4%[2.33 µM]	9%	15%
Cc1ccc(Cn2cc(S(=O)(=O)c3cccc(Cl)c3)c(=O)c3cc(F)c(N4CCCCC4)cc32)cc1	-3%	-1%	37%	8%[59 µM]	x	x
COc1ccc(-n2c(=O)c3ccccc3n(Cc3ccc(F)cc3Cl)c2=O)cc1OC	5%	-1%	36%	5%[59 µM]	x	x
O=C(Nc1ccc2nc3n(c(=O)c2c1)CCCC3)c1cncc(Br)c1	x	-22%	28%	x	x	x
CCOC(=O)CCCNC(=O)CSc1nc2ccc(OCC)cc2[nH]1	3%	-20%	27%	-8%[0.0925 µM]	-9%	8%
CCOc1ccc(NCc2nnc(SCc3ccccc3Cl)n2-c2ccccc2)cc1	20µM*	35µM*	-50%	u	15%	u
COC(=O)CC1C(=O)NCCN1C(=O)CSc1nnc(Nc2ccc(OC)cc2)s1 (stereo unspecified)	-2%	-3%	40%	-33%[0.0925 µM]	-6%	x
Cc1cc(NC(=O)C2CC2)ncc1NC(=O)c1ccccn1	79µM*	-27%	-10%	u	u	2%
N#C/C(=C\c1ccc2c(c1)OCO2)C(N)=S	-27%	-17%	25%	x	u	-4%
CCOc1ccc(N2CC(NC(=O)c3ccc(S(=O)(=O)N4CCOCC4)cc3)CC2=O)cc1 (stereo unspecified)	4%	-3%	28%	5%[59 µM]	x	x
